Here are results for 39 compounds from PubChem BioAssay (EPA / NIEHS).

Molecules are shown by their SMILES. Records with an inconclusive call do not appear. Some structures have more than one record in an assay (separate samples or runs), and their calls can disagree. The source made the active and inactive calls. Rule for the calls: active = hit-call score of the fitted dose curve at least 0.9, where 1 is the maximum; inconclusive = response in the unintended direction; inactive = score below 0.9.

Sequence of human Peroxisome Proliferator-activated Receptor delta (PPARd), PPARD (gene 5467) (Q03181 whole entry, looked up): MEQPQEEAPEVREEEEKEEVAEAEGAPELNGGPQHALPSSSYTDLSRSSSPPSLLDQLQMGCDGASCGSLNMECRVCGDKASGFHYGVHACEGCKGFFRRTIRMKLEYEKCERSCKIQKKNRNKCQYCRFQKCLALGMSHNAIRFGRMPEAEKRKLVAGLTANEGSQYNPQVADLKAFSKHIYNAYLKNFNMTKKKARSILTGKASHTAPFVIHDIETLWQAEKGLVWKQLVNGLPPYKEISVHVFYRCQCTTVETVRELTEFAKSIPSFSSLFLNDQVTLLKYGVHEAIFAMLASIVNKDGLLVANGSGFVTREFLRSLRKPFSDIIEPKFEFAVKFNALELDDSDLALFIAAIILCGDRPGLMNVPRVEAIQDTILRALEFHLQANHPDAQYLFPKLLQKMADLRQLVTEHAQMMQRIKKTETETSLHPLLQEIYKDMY

In the test the target is human Peroxisome Proliferator-activated Receptor delta (PPARd), PPARD (gene 5467) (UniProt Q03181). Briefly: ATG_PPARd_TRANS: Attagene TRANS-FACTORIAL HepG2 Assay for human Peroxisome Proliferator-activated Receptor delta (PPARd) (AID 2283002). The procedure:
ATG_TRANS is a cell-based, multiplexed-readout assay that uses HepG2, a human liver cell line, with measurements taken at 24 hours after chemical dosing in a 24-well plate.ATG_PPARd_TRANS is one of 30 assay component(s) measured or calculated from the ATG_TRANS assay. It is designed to make measurements of mRNA induction, a form of inducible reporter, as detected with fluorescence intensity signals by Reverse transcription polymerase chain reaction (RT-PCR) and Capillary electrophoresis technology.Data from the assay component ATG_PPARd_TRANS was analyzed into 1 assay endpoint. This assay endpoint, ATG_PPARd_TRANS, was analyzed in the positive analysis fitting direction relative to DMSO as the negative control and baseline of activity. Using a type of inducible reporter, measures of mRNA for gain-of-signal activity can be used to understand the reporter gene at the transcription factor-level as they relate to the gene PPARD. Furthermore, this assay endpoint can be referred to as a primary readout, because this assay has produced multiple assay endpoints where this one serves a reporter gene function. To generalize the intended target to other relatable targets, this assay endpoint is annotated to the nuclear receptor intended target family, where the subfamily is non-steroidal.
Human liver HepG2 cells are transiently transfected with multiple reporter transcription units (MRTUs) in 6-well plates using FuGene 6 reagent (Roche; 3 ml FuGene/1 mg DNA). The MRTU constructs are regulated by a cis-regulating element (promoter). […] A major difference between the CIS and TRANS system is that in CIS activities of endogenous TFs are measured, whereas the TRANS assay evaluates changes in activities of exogenous, chimeric NR-Gal4 proteins. […] At the end of 24 hour incubation, total RNA was isolated using TriZol reagent (Invitrogen). The isolated RNA is then reverse-transcribed using oligo(dT) primer and Mo-MLV reverse transcriptase (Invitrogen) with DNAse I (Ambion) treatment for 30 min. The one-tenth of the produced cDNA was amplified by PCR using Taq DNA polymerase (Invitrogen) and two reporter sequence-specific primers. The PCR products were fluorescently labeled by primer extension with 6-arboxyfluorescein (6-FAM) 5'-labeled reporter sequence-specific primer (2 min at 95 C, 20 s at 68 C and 10 min at 72 C) and these products were digested with 5U of HpaI (New England Biolabs) for 2h at 37 C. The fragments were purified using Qiaquick PCR columns (Qiagen), analyzed on an ABI 3130xL genetic analyzer (Applied Biosystems) with peak positions identified by using a set of X-rhodamine (ROX)-labeled MapMarker1000 molecular weight standards (BioVentures). The raw capillary electrophoresis data was processed using Attagraph software (Attagene).
Take `CCC(C)(C)C1CCC(O)CC1` (stereo not given): the result was inactive.
As for `FC(F)(I)C(F)(F)C(F)(F)C(F)(F)C(F)(F)C(F)(F)I`, the compound was called inactive.
For the compound `CC#C[C@]1(O)CC[C@H]2[C@@H]3CCC4=CC(=O)CCC4=C3[C@@H](c3ccc(N(C)C)cc3)C[C@@]21C`, the compound was classed as inactive.
The same measure, in the same setting: next, `c1ccc2c(c1)ccc1ccccc12`: “inactive”; `CCN(CC)CCNc1ccc(CNC=O)c2sc3ccc(OC)cc3c(=O)c12`: “inactive”.
As to `Nc1cccc2c(N)cccc12`, the outcome was inactive.
On the same count and under the same terms, under `CCc1ccc(CCOc2ccc(CC3SC(=O)NC3=O)cc2)nc1` (stereo not given) stands “inactive”; under `OC1CCC(C2CCCCC2)CC1` (stereo not given), “inactive”.
In the case of `CCCCCCCCOC(=O)CCCCCCCCC(=O)OCCCCCCCC`, the call was inactive.
In the case of `Cc1oc(-c2ccccc2)nc1CCOc1ccc(C[C@H](Nc2ccccc2C(=O)c2ccccc2)C(=O)O)cc1`, the compound was called inactive.
On the same count and under the same terms, next, `OC1CCCCC1`: “inactive”; `NC(=O)N(O)[C@@H]1C=C[C@H](Oc2cccc(Oc3ccc(F)cc3)c2)C1`: “inactive”; `COC(=O)CCCCC(=O)OC`: “inactive”.
For the compound `O=C(O)c1ccccc1C(c1ccc(O)cc1)c1ccc(O)cc1`, the compound was classed as inactive.
Turning to `COc1cc(CCC(=O)CC(=O)CCc2ccc(O)c(OC)c2)ccc1O`, the compound was called inactive.
Take `Oc1cc2ccccc2c2ccccc12`: the compound was called inactive.
On to `CC(C)(C)CC(C)(C)c1ccc(O)c(-n2nc3ccccc3n2)c1`, for which the outcome was inactive.
As to `CC(C)(C)c1cc(C(C)(C)C)c(O)c(C(C)(C)C)c1`, the result was inactive.
In the case of `CCCCC(CC)COC(=O)CCCCC(=O)OCC(CC)CCCC` (stereo not given), the compound was classed as inactive.
With `O=c1c(-c2ccc(O)cc2)coc2cc(O)ccc12`, the outcome was inactive.
Take `Cc1cc(CCN2CCN(c3nsc4ccccc34)CC2)cc2c1NC(=O)CC2(C)C`: the result was inactive.
`CC(O)C(=O)O` (stereo not given): the compound was classed as inactive.
Regarding `CCCCC[C@H](O)CC(=O)CCc1ccc(O)c(OC)c1`, the compound was classed as inactive.
Same read-out and setting: next, `CCCOC(=O)c1ccc(O)cc1`: “inactive”.
Consider `COCC(C)OCC(C)O` (stereo not given), for which the call was inactive.
For `CC1=C(/C=C/C(C)=C/C=C/C(C)=C/C(=O)O)C(C)(C)CCC1`, the concentration at half-maximal activity (AC50) is 56 µM (active) and the result was inactive.
With `CC(C)CCCCCCOC(=O)CCCCC(=O)OCCCCCCC(C)C`, the compound was called inactive.
Same read-out and setting: next, `O=C1OC2(c3ccccc31)c1cc(Br)c(O)c(Br)c1Oc1c2cc(Br)c(O)c1Br`: “inactive”; `CC(=O)CC(C)(C)O`: “inactive”; `CCCOc1sc(C(=O)N2CCC(c3cc(CN)ccc3F)CC2)c(C)c1Br`: “inactive”.
Take `CC[C@H](c1ccc(O)cc1)[C@@H](CC)c1ccc(O)cc1`: the result was inactive.
The same measure, in the same setting: next, `Oc1cccc(O)c1`: “inactive”; `CC(C)(C)c1cccc(C(C)(C)C)c1O`: “inactive”.
Still for that read-out and setting: next, `C[C@@H]1C[C@H]2[C@@H]3CCC4=CC(=O)C=C[C@]4(C)[C@@]3(F)[C@@H](O)C[C@]2(C)[C@@]1(O)C(=O)COP(=O)(O)O`: “inactive”; `OCCC(F)(F)C(F)(F)C(F)(F)C(F)(F)C(F)(F)C(F)(F)F`: “inactive”; `O=C(OCCOCCOC(=O)c1ccccc1)c1ccccc1`: “inactive”.
The same measure, in the same setting: next, `CCCCCCCCCCCCCC[N+](C)(C)C`: “inactive”; `CCCCCCCCCCCCN1CCCC1=O`: “inactive”; `O=C(O)Cc1cc(I)c(Oc2cc(I)c(O)c(I)c2)c(I)c1`: “inactive”.
